Results published in PubChem BioAssay AID2284182 (EPA ToxCast).
Records with an inconclusive call do not appear. Activity calls are given as the source filed them. How the source made its calls: active means hit-call score of the fitted dose curve at least 0.9, where 1 is the maximum; inconclusive means response in the unintended direction; inactive means score below 0.9.

The compounds below were run against human Serotonin Receptor 5-HT7 Agonism, HTR7 (gene 3363) (UniProt P34969) (assay: ERF_FR_GPCR_hHTR7: Eurofins (ERF) G Protein-Coupled Receptor (GPCR) Radioligand Binding LeadHunter Assay for human Serotonin Receptor 5-HT7 Agonism).
human Serotonin Receptor 5-HT7 Agonism, HTR7 (gene 3363), sequence (P34969 whole entry, looked up): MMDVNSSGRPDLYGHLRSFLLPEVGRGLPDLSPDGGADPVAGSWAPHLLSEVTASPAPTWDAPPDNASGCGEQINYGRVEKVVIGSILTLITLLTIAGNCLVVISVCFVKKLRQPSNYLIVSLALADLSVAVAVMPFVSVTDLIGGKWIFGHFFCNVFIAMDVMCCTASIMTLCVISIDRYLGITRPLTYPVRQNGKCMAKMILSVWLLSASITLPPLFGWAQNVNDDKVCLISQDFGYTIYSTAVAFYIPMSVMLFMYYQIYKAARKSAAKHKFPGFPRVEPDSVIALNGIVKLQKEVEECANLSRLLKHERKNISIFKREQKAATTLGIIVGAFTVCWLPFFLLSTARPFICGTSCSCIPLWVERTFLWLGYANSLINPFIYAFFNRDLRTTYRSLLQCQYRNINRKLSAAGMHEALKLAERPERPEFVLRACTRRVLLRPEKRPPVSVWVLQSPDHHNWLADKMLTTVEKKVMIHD
Experimental: ERF_FR_GPCR_hHTR7 is a biochemical, single-readout assay that uses extracted gene-proteins in a cell-free assay. Measurements were taken 2 hour after chemical dosing in a 96-well plate. See 5-HT7 Human Serotonin GPCR Binding (Agonist Radioligand) Assay, Cerep.ERF_FR_GPCR_hHTR7 is an assay component calculated from the ERF_FR_GPCR_hHTR7 assay. It is designed to measure radioligand binding using a type of binding reporter as detected by scintillation counting with radiometry technology.Data from the assay component ERF_FR_GPCR_hHTR7 was analyzed at the assay endpoint, ERF_FR_GPCR_hHTR7, in the positive analysis fitting direction relative to DMSO as the negative control and baseline of activity. Using a type of binding reporter, gain-of-signal activity can be used to understand changes in binding as they relate to gene HTR7. To generalize the intended target to other relatable targets, this assay endpoint is annotated to the gpcr intended target family, where the subfamily is serotonin.
Human cells are incubated for 120 minutes at room tempreture with [3H]LSD ligand (2.3 nM) and serotonin as control inhibitor. Test Sample Requirements: Minimum for 1) Screen: 60 ul of 10 mM stock -OR- 1 mg (pre-weighed) for 10 uM final testing. 2) Dose Response: 90 ul of 10 mM stock -OR- 1 mg (pre-weighed) for a top concentration at 10 uM.

Structure (SMILES) | AC50
O=C(/C=C/c1ccc(O)cc1)CC(=O)/C=C/c1ccc(O)cc1 | 1750 nM (active)
